In PubChem BioAssay (NCATS):
Records with an inconclusive call do not appear. The source made the active and inactive calls. The call rests on the fitted dose curve; in most records, active means well fitted curve in the direction sought with a large enough effect; inconclusive means small, poorly fitted or top-dose-only effect, or another doubt; inactive means no such curve, though single readings can be large; an effect the other way counts as inactive or inconclusive.

How the values were obtained:
[1] = system: Zika virus NS2B-NS3 protease (linked construct); assay: Primary screen NINDS Rhodamine qHTS for Zika virus inhibitors (AID 1347160); further: nearly all actives have a fitted effect of over 55% in size
Method in brief: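 Enzyme (25 nM, linked NS2B-NS3) was preincubated 15 min with compound in 10 mM Tris-HCl pH 8.0, 0.01% Tween 20. Rhodamine110 substrate (1.5 microM) was then added and fluorescence read at start and after 15 min.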

[2] = molecular target: Calcium and integrin-binding protein 1 (Homo sapiens) (UniProt Q99828); assay: Primary qHTS for Identification of Calcium Integrin Binding Protein 1 (CIB1) Competitor (AID 1508620);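 further: GST tagged CIB1 binding a fluorescein labelled alphaIIb integrin peptide tracer; top concentration of the series differs between compounds; on the % scale 0 is the no-effect control and ±100 the full control effect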
Chain of Calcium and integrin-binding protein 1 (Homo sapiens) (Q99828 whole entry, looked up): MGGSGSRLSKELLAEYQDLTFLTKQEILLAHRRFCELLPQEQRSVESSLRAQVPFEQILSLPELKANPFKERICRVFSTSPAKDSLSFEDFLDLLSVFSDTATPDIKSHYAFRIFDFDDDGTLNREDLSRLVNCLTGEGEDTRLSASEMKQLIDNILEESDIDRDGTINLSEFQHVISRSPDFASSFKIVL
Method in brief: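 Fluorescence polarization competition: CIB1-GST (1 uM final) preincubated with compound 15 min at room temperature, then FITC-labeled alphaIIb peptide (100 nM final) added for another 15 min. Polarization read at Ex 480/Em 540.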

[3] = molecular target: Glutathione peroxidase 1 (Homo sapiens) (UniProt P07203); assay: Primary qHTS Assay for Inhibitors of Recombinant Selenoprotein Glutathione Peroxidase 1 (GPX1) (AID 1845191); further: nearly all actives have a fitted effect of over 65% in size
Chain of Glutathione peroxidase 1 (Homo sapiens) (P07203 whole entry, looked up): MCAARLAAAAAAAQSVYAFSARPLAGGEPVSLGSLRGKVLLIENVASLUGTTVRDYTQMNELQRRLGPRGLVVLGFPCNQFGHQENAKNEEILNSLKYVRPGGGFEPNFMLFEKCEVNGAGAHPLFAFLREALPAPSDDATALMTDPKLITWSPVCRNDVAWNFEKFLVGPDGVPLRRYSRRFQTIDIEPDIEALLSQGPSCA
Method in brief: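 GPX1 10 nM, GR 100 nM, GSH 1 mM, NADPH 0.5 mM, CHP 0.5 mM (final). 30-min cpd preincubation, RT. Ex340/Em450 read t=0, t=15 min.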

[4] = molecular target: Phospholipid hydroperoxide glutathione peroxidase GPX4 (Homo sapiens) (UniProt P36969); assay: Primary qHTS Assay for Inhibitors of Recombinant Selenoprotein Glutathione Peroxidase 4 (GPX4) (AID 1845192); further: on the % scale 0 is the no-effect control and ±100 the full control effect; nearly all actives have a fitted effect of over 65% in size
Chain of Phospholipid hydroperoxide glutathione peroxidase GPX4 (Homo sapiens) (P36969 whole entry, looked up): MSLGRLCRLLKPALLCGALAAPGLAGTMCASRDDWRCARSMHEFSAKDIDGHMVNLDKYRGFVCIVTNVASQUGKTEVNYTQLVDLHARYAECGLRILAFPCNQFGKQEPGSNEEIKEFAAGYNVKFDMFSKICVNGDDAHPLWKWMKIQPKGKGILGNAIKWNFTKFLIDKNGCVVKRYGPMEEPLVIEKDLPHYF
Method in brief: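 qHTS, GR-coupled: GPX4 200 nM + cpd 30 min RT → GSH 1 mM, NADPH 0.5 mM, GR 100 nM → CHP 0.5 mM start; fluor 340/450 at t0 and t15 min; no-enzyme wells as control.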

[5] = molecular target: Luciferin 4-monooxygenase (Photinus pyralis) (UniProt P08659); assay: Primary firefly luciferase (FLuc) qHTS assay for identification of artifact compounds. (AID 1845220); conditions: outcome: dose series up to 54.1 µM unless noted;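 further: plate controls were DMSO vehicle for no effect and no enzyme for full effect; nearly all actives have a fitted effect of over 60% in size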
Method in brief: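 Reaction readout was CCD-imaged luminescence, taken 5 min after adding 10 nM purified firefly enzyme to compound-treated wells holding 10 uM luciferin and ATP in pH 7.6 buffer.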

[6] = Primary fluorescence-based thiol-reactive (MSTI) qHTS assay for identification of artifact compounds. (AID 1845221); further: nearly all actives have a fitted effect of over 65% in size; further: potency means the concentration at half of the fitted maximal effect
Method in brief: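 Curve-fitted percent inhibition (4-parameter Hill) derived from fluorescence, Ex 525/Em 598 nm, scaled with Acetyl-MSTI and MSTI; 1 h incubation at room temperature.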

[7] = system: Nanoluciferase (engineered Oplophorus gracilirostris luciferase); assay: Primary Nanoluciferase (NLuc) qHTS assay for identification of artifact compounds. (AID 1845222);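 further: NLuc secreted into diluted conditioned medium of S16 cells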
Method in brief: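 Concentration-response data were obtained by luminescence after 5 min with Nano-Glo substrate at 1:100. The enzyme was diluted S16 NLuc-expressing cell medium, preincubated with compound for 15 min at RT. Curves were fitted with a 4-parameter Hill model.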

[8] = Primary redox qHTS assay for identification of artifact compounds. (AID 1845223);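 further: 0% = DMSO and 100% = reference compound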
Method in brief: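 Redox-cycling detection via DTT (250 uM final) oxidation coupled to Amplex Red (25 uM)/HRP (250 mU/mL) in HBSS. 15 min preincubation plus 30 min after DTT, room temperature. Ex/Em 525/598 nm; 4-parameter Hill fit against DMSO and 10 uM DA3003.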

[9] = system: CRL-7250; assay: Cytotoxic Profiling of Annotated Libraries Using Quantitative High-Throughput Screening (AID 1296008); conditions: Five cell lines viability, CellTiter-Glo ATP luminescence, 48-72 h; max response: hits give low values; further: nearly all actives have a fitted effect of over 60% in size; further: potency means the concentration at half of the fitted maximal effect; on max response: on the % scale 0 is the no-effect control and ±100 the full control effect
Method in brief: (§1)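 Compounds were pin-transferred onto cells and incubated 48 or 72 hr at 37 degree Celsius, 95% humidity. CellTiter-Glo was added, plates sat 10 min at room temperature, then ATP-coupled luminescence was imaged as the viability read-out.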

[10] = system: KB-3-1; assay: as above; conditions: Five cell lines viability, CellTiter-Glo ATP luminescence, 48-72 h; max response: hits give low values
Method in brief: as §1

[11] = system: C33A; assay: Primary qHTS to identify gynecologic anti-cancer compounds using libraries of approved drugs and bioactive compounds (AID 1345084); conditions: Gynecologic cancer cell panel viability, ATPlite luminescence, 48 h; series mostly up to 57.5 µM; further: nearly all actives have a fitted effect of over 55% in size; further: potency means the concentration at half of the fitted maximal effect
Method in brief: (§2)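 Cytotoxicity screen measuring ATP content by luciferase luminescence. Each compound is applied at five concentrations for 48 h at 37 C with 5% CO2.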

[12] = system: CAOV3; assay: as above; conditions: Gynecologic cancer cell panel viability, ATPlite luminescence, 48 h; series mostly up to 57.5 µM
Method in brief: as §2

[13] = system: CASKI; assay: as above; conditions: Gynecologic cancer cell panel viability, ATPlite luminescence, 48 h; series mostly up to 57.5 µM
Method in brief: as §2

[14] = system: Es-2; assay: as above; conditions: Gynecologic cancer cell panel viability, ATPlite luminescence, 48 h; series mostly up to 57.5 µM
Method in brief: as §2

[15] = system: Hek293T; assay: as above; conditions: Gynecologic cancer cell panel viability, ATPlite luminescence, 48 h, control line for the selectivity index; series mostly up to 57.5 µM
Method in brief: as §2

[16] = system: JEG-3; assay: as above; conditions: Gynecologic cancer cell panel viability, ATPlite luminescence, 48 h; series mostly up to 57.5 µM
Method in brief: as §2

[17] = system: OV90; assay: as above; conditions: Gynecologic cancer cell panel viability, ATPlite luminescence, 48 h; series mostly up to 57.5 µM
Method in brief: as §2

[18] = system: PA-1; assay: as above; conditions: Gynecologic cancer cell panel viability, ATPlite luminescence, 48 h; series mostly up to 57.5 µM
Method in brief: as §2

[19] = system: Tov-21-G; assay: as above; conditions: Gynecologic cancer cell panel viability, ATPlite luminescence, 48 h; series mostly up to 57.5 µM
Method in brief: as §2

[20] = system: Tov112D; assay: as above; conditions: Gynecologic cancer cell panel viability, ATPlite luminescence, 48 h; series mostly up to 57.5 µM
Method in brief: as §2

Clc1ccc([C@]23CNC[C@H]2C3)cc1Cl
inactive: Potency [1] | Potency [2] | Potency [3] | Potency [4] | outcome [5] | Potency [6] | Potency [7] | Potency [8] | max response [9] -9.42% | max response [10] -2.06% | Potency [11] | Potency [12] | Potency [13] | Potency [14] | Potency [15] | Potency [16] | Potency [17] | Potency [18] | Potency [19] | Potency [20]

CC1CCCC(O)CCC/C=C/c2cc(O)cc(O)c2C(=O)O1 (stereo unspecified)
active: Potency [6] 1850 nM
inactive: Potency [2] | Potency [4] | outcome [5] | Potency [7] | Potency [8] | max response [9] -5.57% | outcome [10] | Potency [12] | Potency [13] | Potency [14] | Potency [15] | Potency [16] | Potency [17] | Potency [18] | Potency [19] | Potency [20]

CCC1CN2CCc3cc(OC)c(OC)cc3C2CC1CC1=NCCc2cc(O)c(OC)cc21 (stereo unspecified)
inactive: Potency [1] | Potency [2] | Potency [3] | Potency [4] | outcome [5] | Potency [7] | max response [9] -0.358% | max response [10] -7.09% | Potency [11] | Potency [12] | Potency [13] | Potency [14] | Potency [15] | Potency [16] | Potency [17] | Potency [18] | Potency [19] | Potency [20]

C#CC1(O)CCC2C3CCC4=CC(=O)CCC4=C3C=CC21C (stereo unspecified)
active: Potency [10] 6510 nM | Potency [18] 11200 nM
inactive: Potency [1] | Potency [2] | Potency [3] | outcome [5] | Potency [6] | Potency [7] | Potency [8] | max response [9] -2.47% | Potency [11] | Potency [12] | Potency [13] | Potency [14] | Potency [15] | Potency [16] | Potency [17] | Potency [19] | Potency [20]

O=C(C[C@@H]1NCCC[C@H]1O)Cn1cnc2ccccc2c1=O
inactive: Potency [1] | Potency [2] | Potency [3] | Potency [4] | Potency [6] | Potency [7] | Potency [8]
active: Potency [9] 231 nM | Potency [10] 259 nM | Potency [11] 631 nM | Potency [13] 1780 nM | Potency [14] 1410 nM | Potency [15] 447 nM | Potency [17] 11200 nM | Potency [18] 282 nM | Potency [19] 794 nM | Potency [20] 631 nM

CC1=CC2/C=C(\C)CCC(O)C(O)/C=C/C(=O)OC23C(=O)NC(CC(C)C)C3C1C (stereo unspecified)
inactive: Potency [1] | Potency [2] | Potency [3] | Potency [4] | outcome [5] | Potency [6] | Potency [7] | Potency [8] | max response [9] -26.9% | max response [10] 9.99% | Potency [11] | Potency [12] | Potency [13] | Potency [14] | Potency [15] | Potency [16] | Potency [17] | Potency [18] | Potency [19] | Potency [20]
